Test results taken from PubChem BioAssay.
Entries with a potency or affinity are not part of this list. Results filed as inconclusive are left out. The source made the active and inactive calls.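 How the source made its calls, unless noted: active means a dose-response fit showing signal loss, with half-maximal concentration no higher than twice the top tested dose; inconclusive means flat fit between 30% and 70% signal loss, or poor fit; inactive means the rest.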

Tests used:
[1] = fungal growth arrest, C. neoformans – Alamar Blue, cherry-picks, dose response (AID 686998;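 active means falling signal with fitted half-maximal potency no higher than twice the top valid tested dose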)
[2] = C. neoformans lysis by adenylate kinase leakage – AK release luminescence, cherry-picks, dose response (AID 687000;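 active means fitted dose curve reaches 40% lysis signal rise at or below the highest valid concentration tested for that sample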;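 further: luminescent detection of adenylate kinase leaking from lysed yeast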)
[3] = viability loss in HepG2 hepatoma cells – cell-based, cherry-picks, set 2, cytotoxicity control, dose response (AID 687002)
[4] = viability loss in HeLa cells – cell-based, ATP luminescence, cherry-pick samples, cytotoxicity control, dose response (AID 687004;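 active means a fitted half-maximal concentration no higher than twice the top valid tested dose, with signal falling as cells die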)

Measured: outcome

O=C(CSc1ncnc2c1cnn2-c1ccccc1Cl)N1CCN(C(=O)c2ccco2)CC1
inactive: all assays above

COc1ccc(-c2cnc3c(c2)C(=O)N([C@H](C)CO)C[C@H](C)[C@H](CN(C)Cc2ccc(F)cc2)O3)cc1
inactive: all assays above

O=C([C@H]1[C@H](CO)[C@H]2Cn3c(cccc3=O)[C@@H]1N2Cc1cccc(Cl)c1)N1CCOCC1
inactive: all assays above

C/C=C/c1ccc([C@H]2[C@@H](C#N)N(S(=O)(=O)c3cccc(F)c3)[C@H]2CO)cc1
inactive: all assays above

C/C=C/c1cnc2c(c1)C(=O)N([C@H](C)CO)C[C@@H](C)[C@@H](CN(C)C(=O)C1CCCCC1)O2
inactive: all assays above

CNC[C@@H]1Oc2cc(Br)ccc2S(=O)(=O)N([C@H](C)CO)C[C@H]1C
inactive: all assays above

Cc1ccc(S(=O)(=O)Nc2ccc3c(c2)C(=O)N([C@@H](C)CO)C[C@@H](C)[C@@H](CN(C)S(=O)(=O)c2ccc(Cl)cc2)OCCCC[C@H](C)O3)cc1
inactive: all assays above

Cc1noc(C)c1S(=O)(=O)Nc1ccc2c(c1)C(=O)N([C@@H](C)CO)C[C@H](C)[C@@H](CN(C)Cc1ccc3c(c1)OCO3)OCCCC[C@@H](C)O2
inactive: all assays above

C[C@@H]1CN([C@H](C)CO)C(=O)c2cc(NC(=O)CCC(F)(F)F)ccc2O[C@@H](C)CCCCO[C@@H]1CN(C)C(=O)c1ccncc1
inactive: all assays above

CCCNC(=O)C[C@H]1C[C@H]2c3cc(NC(=O)Nc4ccc(OC)cc4)ccc3O[C@H]2[C@@H](CO)O1
inactive: all assays above

CC(C)NC(=O)Nc1ccc2c(c1)C(=O)N([C@@H](C)CO)C[C@@H](C)[C@@H](CN(C)C(=O)c1ccncc1)OCCCC[C@@H](C)O2
inactive: all assays above

CO[C@H]1CN(C)C(=O)c2cc(NS(=O)(=O)c3ccc(C)cc3)ccc2OC[C@H](C)N(C)C[C@H]1C
inactive: all assays above

C[C@H](CO)N1C[C@H](C)[C@H](CN(C)C(=O)Nc2cccc(F)c2)Oc2ncc(C#CCN(C)C)cc2C1=O
inactive: all assays above

CO[C@H]1CN(C)C(=O)c2ccc(NC(C)=O)cc2OC[C@H](C)N(C(=O)c2ccncc2)C[C@@H]1C
inactive: all assays above

COc1ccc(-n2ncc3c(SCC(=O)OC(C)C)ncnc32)cc1
inactive: all assays above

O=C(NC[C@@H]1[C@H](c2ccccc2)[C@@H](CO)N1C(=O)Cc1cccnc1)C1CCC1
inactive: all assays above

O=C(Nc1ccc(F)cc1)N1C[C@@H]2[C@H](c3ccccc31)[C@H](CO)N2Cc1cocn1
inactive: all assays above

O=C([C@H]1[C@H](CO)[C@H]2Cn3c(cccc3=O)[C@H]2N1CCC(F)(F)F)N1CCCCC1
inactive: all assays above

COCCNC(=O)C[C@H]1CC[C@@H]2[C@H](COC[C@H](O)CN2S(=O)(=O)c2ccccc2C)O1
inactive: all assays above

COCCNC(=O)C[C@@H]1CC[C@H]2[C@@H](COC[C@H](O)CN2Cc2cccc(-c3ccncc3)c2)O1
inactive: all assays above

CC(C)c1ccc(S(=O)(=O)N2CCN(CC(=O)Nc3ccc4c(c3)OCO4)CC2)cc1
inactive: all assays above

CCCCN1CCCCC1C(=O)Nc1c(C)cccc1C (stereo not drawn)
inactive: all assays above

C[C@@H]1CN([C@@H](C)CO)C(=O)CCCn2cc(nn2)CO[C@@H]1CN(C)C(=O)CCCN(C)C
inactive: all assays above

C[C@@H]1CN([C@@H](C)CO)C(=O)c2cccc(N(C)C)c2O[C@H]1CN(C)C(=O)Nc1ccc(C(F)(F)F)cc1
inactive: all assays above

CC(C)NC(=O)Nc1ccc2c(c1)C(=O)N([C@@H](C)CO)C[C@@H](C)[C@H](CN(C)C(=O)Cc1ccccc1)OCCCC[C@@H](C)O2
inactive: all assays above

Cc1cc(C)c(NC(=O)C2CCCN2C)c(C)c1 (stereo not drawn)
inactive: all assays above

CCC(=O)N[C@H]1C=C[C@@H](CC(=O)OC)O[C@@H]1CO
inactive: all assays above

O=C(C[C@H]1C=C[C@H](NC(=O)C2CCC2)[C@@H](CO)O1)NC1CCC1
inactive: all assays above

Cc1ccc(C2=NN(C(=O)c3ccc(Br)o3)C(c3ccc(C)cc3)C2)cc1 (stereo not drawn)
inactive: all assays above

C[C@H](CO)N1C[C@H](C)[C@@H](CN(C)Cc2cccc(C(F)(F)F)c2)OCc2cnnn2CCCC1=O
inactive: all assays above

CN1CCN(C(=O)C[C@@H]2CC[C@H]3[C@@H](COC[C@H](O)CN3C(=O)Cc3ccccc3)O2)CC1
inactive: all assays above

Cc1cccc(C)c1NC(=O)C1NC(=O)CC1c1ccccc1 (stereo not drawn)
inactive: all assays above

C[C@H](NC(=O)C[C@@H]1C=C[C@H](NC(=O)CN2CCOCC2)[C@@H](CO)O1)c1ccccc1
inactive: all assays above

C[C@@H](NC(=O)C[C@H]1CC[C@@H](NC(=O)Cc2ccccn2)[C@@H](CO)O1)c1ccccc1
inactive: all assays above

C[C@H](NC(=O)C[C@@H]1CC[C@@H]2[C@H](COC[C@@H](O)CN2C(=O)Nc2cccc(F)c2)O1)c1ccccc1
inactive: all assays above

CC(C)(C)C(=O)N1CCCC1C(=O)Nc1ccccc1 (stereo not drawn)
inactive: all assays above

COCC(=O)Nc1ccc2c(c1)C(=O)N(C)C[C@@H](OC)[C@H](C)CN(Cc1ccccc1)[C@@H](C)CO2
inactive: all assays above

CC(=O)NC[C@H]1[C@@H](c2ccc(C3=CCCC3)cc2)[C@@H](CO)N1C(=O)NC(C)C
inactive: all assays above

CCCN1C[C@H](C)[C@@H](OC)CN(C)C(=O)c2cc(NC(=O)c3cccc(F)c3)ccc2OC[C@H]1C
inactive: all assays above

CO[C@@H](CN(C)Cc1ccc2c(c1)OCO2)[C@@H](C)CN(C(=O)c1ccccc1)[C@H](C)CO
inactive: all assays above

CC(C)(C)SCCNC(=O)CN(c1ccc(F)cc1)S(=O)(=O)c1ccccc1
inactive: all assays above

CCCNC(=O)N1C[C@@H](O)COC[C@H]2O[C@H](CC(=O)N3CCN(C)CC3)CC[C@@H]21
inactive: all assays above

O=C(Nc1ccc(Cl)c([N+](=O)[O-])c1)c1ccco1
inactive: all assays above

COc1cccc(C2CC(c3cccs3)=NN2C(=O)c2ccco2)c1O (stereo not drawn)
inactive: all assays above

CCn1cc(C(=O)N(C)c2ccc(OC)cc2OC)c2cc(OC)c(OC)cc2c1=O
inactive: all assays above

O=C(CSc1ncnc2c1cnn2-c1ccc(Cl)cc1)NCc1ccc2c(c1)OCO2
inactive: all assays above

C[C@@H]1CN([C@@H](C)CO)C(=O)c2cc(-c3cncnc3)cnc2O[C@H]1CN(C)C(=O)Cc1ccccc1
inactive: all assays above

CO[C@H]1CC[C@H]2CCOc3c(C#N)cccc3C(=O)N(C)C[C@@H](C)C(=O)N(C)C[C@H]1O2
inactive: all assays above

Cc1cccc(C)c1NC(=O)CNC(=O)C(C)N1CCCCC1 (stereo not drawn)
inactive: all assays above

COCCNC(=O)C[C@@H]1C[C@H]2c3cc(NC(=O)C4CCC4)ccc3O[C@H]2[C@@H](CO)O1
inactive: all assays above

CCC(C)(NC=O)C(=O)Nc1c(C)cccc1C (stereo not drawn)
inactive: all assays above

O=C(C[C@@H]1CC[C@@H]2[C@H](COC[C@H](O)CN2Cc2cccc(C(F)(F)F)c2)O1)NCc1ccccc1
inactive: all assays above
